Source: PubChem BioAssay (Sanford-Burnham Center for Chemical Genomics)
Only some compounds are listed: those with a hit (about 28% of all), similar ones and a draw of the others.
Mac1 fbg inh = CD11b/CD18-fibrinogen binding inhibition | P05107+P11215 | K562 CD11b/CD18 adhesion to fibrinogen, ATPlite luminescence; Mn2+ added to activate the integrin | inhibition, % at 10 µM | hit rate 0.54% among 93,000;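 active = primary inhibition of 50% or more at 10 µM, then 40% or more on retest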
CYP2C9 act = increases human cytochrome P450 2C9 activity | activation factor at 5 µM | recombinant CYP2C9, luciferin-H conversion, luminescence; stronger effect = higher value; factor 1 = untreated enzyme, 0 = blocked | P11712 | hit rate 1.4% among 96,000 | AID 1024;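 active = activation factor of 2 or more for CYP2C9 at a 5 µM dose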;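 note: 0 = sulfaphenazole-blocked wells and 1 = vehicle-only wells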
Target sequence (P11712 whole entry, looked up): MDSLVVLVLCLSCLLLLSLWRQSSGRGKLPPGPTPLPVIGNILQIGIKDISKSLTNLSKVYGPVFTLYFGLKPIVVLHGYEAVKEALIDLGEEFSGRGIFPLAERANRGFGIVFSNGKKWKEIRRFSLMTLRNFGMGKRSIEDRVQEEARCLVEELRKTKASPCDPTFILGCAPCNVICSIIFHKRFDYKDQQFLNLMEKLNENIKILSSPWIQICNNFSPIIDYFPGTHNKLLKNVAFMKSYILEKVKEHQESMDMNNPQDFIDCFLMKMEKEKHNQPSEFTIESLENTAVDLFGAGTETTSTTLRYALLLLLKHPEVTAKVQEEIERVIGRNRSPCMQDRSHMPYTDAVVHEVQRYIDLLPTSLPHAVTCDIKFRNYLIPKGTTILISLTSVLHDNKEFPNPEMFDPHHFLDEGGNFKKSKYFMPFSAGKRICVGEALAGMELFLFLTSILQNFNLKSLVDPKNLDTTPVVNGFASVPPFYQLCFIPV
CYP2C19 inhib = blocks human cytochrome P450 2C19; inhibition, % at 5 µM; CYP2C19 Supersomes, luciferin-H EGE luminescence, 30 min; hit rate 21% among 96,000;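 active = CYP2C19 inhibition above a set limit at 5 µM in the primary screen, cut at about 50% in these data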;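 note: plate controls were negative control wells for no effect and 2.5 mM tranylcypromine positive control for full effect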
Mac1 fbg enh = enhancers of human CD11b/CD18 binding to fibrinogen; K562 CD11b/CD18 adhesion to fibrinogen, ATPlite luminescence; activation, % at 10 µM; hit rate 0.07% among 93,000;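 active = 10 µM primary screen giving 50% or more activity, confirmed by 40% or more on retest at that dose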
CYP2C9 inhib = human CYP2C9 inhibition. hit rate 20% among 96,000. inhibition, % at 5 µM. CYP2C9 Supersomes, luciferin-H conversion, luminescence;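 active = blocking of liver enzyme CYP2C9 beyond about 50% at 5 µM, limit read from the data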
CYP2C19 act = cytochrome P450 2C19 (human) activation; P33261; recombinant CYP2C19, luciferin-H EGE luminescence; stronger effect = higher value; 0 = fully inhibited enzyme, 1 = untreated enzyme; activation factor at 5 µM; 96,000 tested, under 10 active; AID 1025;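 active = activation factor of at least 2 at 5 µM in the primary screen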;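 note: 0 = wells with 2.5 mM tranylcypromine and 1 = vehicle-only wells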
* = called active by the depositor.

Results for CCN(CC)S(=O)(=O)c1ccc(N2CCCC2)c(C(=O)OCC(=O)/C(C#N)=C(\C)N)c1 ?
Mac1 fbg inh: -18.7; CYP2C9 act: 0.2; CYP2C19 inhib: 80.2*; Mac1 fbg enh: 3.8; CYP2C9 inhib: 81.7*; CYP2C19 act: 0.2

How did COc1ccccc1N1CCN(C(=O)Cn2c(=O)[nH]c3ccsc3c2=O)CC1 do in these assays?
Mac1 fbg inh: -8.9; CYP2C9 act: 0.9; CYP2C19 inhib: 14.4; Mac1 fbg enh: -2.4; CYP2C9 inhib: 11.9; CYP2C19 act: 0.9

How did CC(=O)OC1C(OC(C)=O)N(C(C)=O)C(=O)N1C(C)=O (centres undefined) do in these assays?
Mac1 fbg inh: -3.7; CYP2C9 act: 1.1; CYP2C19 inhib: 13.7; Mac1 fbg enh: 1.0; CYP2C9 inhib: -8.0; CYP2C19 act: 0.9

What do the screens show for `C=CCn1c(SCC(=O)NC(=O)NCc2ccco2)nc2sc(C)c(C)c2c1=O`?
Mac1 fbg inh: -6.2; CYP2C9 act: 0.7; CYP2C19 inhib: 18.8; Mac1 fbg enh: 38.8; CYP2C9 inhib: 26.6; CYP2C19 act: 0.8

How did Cc1nn(-c2ccccc2)c(C)c1/C=N/NC(=O)c1cc(-c2cccc3ccccc23)n[nH]1 do in these assays?
Mac1 fbg inh: -3.3; Mac1 fbg enh: 69.6

Results for CC(NC(=O)c1ccccc1O)c1ccccc1 (centres undefined) ?
Mac1 fbg inh: -0.6; CYP2C9 act: 0.7; CYP2C19 inhib: 57.8*; Mac1 fbg enh: -3.5; CYP2C9 inhib: 29.7; CYP2C19 act: 0.4

How did CC(C)Nc1nnc(SCC(=O)Nc2ccc(F)cc2)s1 do in these assays?
Mac1 fbg inh: -2.0; CYP2C9 act: 0.3; CYP2C19 inhib: 90.6*; Mac1 fbg enh: -4.4; CYP2C9 inhib: 70.0*; CYP2C19 act: 0.1

How did Cc1ccccc1NC(=S)NC(NC(=O)COc1ccccc1)C(Cl)(Cl)Cl (centres undefined) do in these assays?
Mac1 fbg inh: 12.6; CYP2C9 act: 0.3; CYP2C19 inhib: 60.6*; Mac1 fbg enh: 18.9; CYP2C9 inhib: 72.2*; CYP2C19 act: 0.4

What do the screens show for `CCCn1c(=O)c(C(=O)NCc2ccncc2)c(O)c2ccccc21`?
Mac1 fbg inh: 1.2; CYP2C9 act: 0.2; CYP2C19 inhib: 67.7*; Mac1 fbg enh: 0.1; CYP2C9 inhib: 80.1*; CYP2C19 act: 0.3

What do the screens show for `Clc1ccc(OCCOCCN2CCCCC2)c(Br)c1`?
Mac1 fbg inh: -2.7; CYP2C9 act: 0.9; CYP2C19 inhib: 29.7; Mac1 fbg enh: -4.9; CYP2C9 inhib: 11.2; CYP2C19 act: 0.7

How did Cc1ccc(-c2nn(CC(=O)Nc3cccnc3)c(=O)c3ccccc23)cc1 do in these assays?
Mac1 fbg inh: -5.1; CYP2C9 act: 0.2; CYP2C19 inhib: 15.7; Mac1 fbg enh: 1.4; CYP2C9 inhib: 80.9*; CYP2C19 act: 0.8

What do the screens show for `Cc1ccccc1OCCNc1ccc(C(F)(F)F)cc1[N+](=O)[O-]`?
CYP2C9 act: 0.6; CYP2C19 inhib: 75.0*; CYP2C9 inhib: 37.2; CYP2C19 act: 0.3

Results for Clc1ccc(Cl)c(-c2nn3c(COc4ccccc4)nnc3s2)c1 ?
Mac1 fbg inh: 20.1; CYP2C9 act: 0.5; CYP2C19 inhib: 28.6; Mac1 fbg enh: -5.4; CYP2C9 inhib: 50.1*; CYP2C19 act: 0.7

Results for Cc1ccc(N(C)C(=O)N2CCN(c3ccccn3)CC2)cc1 ?
Mac1 fbg inh: 5.1; CYP2C9 act: 0.5; CYP2C19 inhib: 20.8; Mac1 fbg enh: -5.4; CYP2C9 inhib: 53.3*; CYP2C19 act: 0.8

Results for COC(=O)CC1SC(=O)NC1=Nc1ccc(OC)cc1 (centres undefined) ?
Mac1 fbg inh: -0.4; CYP2C9 act: 0.8; CYP2C19 inhib: 40.1; Mac1 fbg enh: -2.0; CYP2C9 inhib: 18.4; CYP2C19 act: 0.6

How did CC(=O)n1nc(-c2ccco2)nc1SCc1ccccc1 do in these assays?
Mac1 fbg inh: -5.7; CYP2C9 act: 0.7; CYP2C19 inhib: 66.2*; Mac1 fbg enh: -2.7; CYP2C9 inhib: 30.9; CYP2C19 act: 0.3

Results for O=C(COc1ccc(Cl)cc1)NCc1nnc(SCC(=O)NCCc2ccccc2)o1 ?
Mac1 fbg inh: -19.3; CYP2C9 act: 0.5; CYP2C19 inhib: 0.5; Mac1 fbg enh: -0.9; CYP2C9 inhib: 45.5; CYP2C19 act: 1

What do the screens show for `COc1ccc2c(C)cc(=O)oc2c1C`?
Mac1 fbg inh: 0.6; CYP2C9 act: 2.3*; CYP2C19 inhib: 30.1; Mac1 fbg enh: -5.4; CYP2C9 inhib: -125.9; CYP2C19 act: 0.7

Results for CCN(c1ccccc1)S(=O)(=O)c1ccc(NC(=S)NC(=O)c2ccc(Br)o2)cc1 ?
Mac1 fbg inh: 11.0; CYP2C9 act: 0.3; CYP2C19 inhib: 22.9; Mac1 fbg enh: -2.9; CYP2C9 inhib: 66.8*; CYP2C19 act: 0.8

How did O=C(O)CNCC1COc2ccccc2O1 (centres undefined) do in these assays?
Mac1 fbg inh: -5.0; CYP2C9 act: 0.9; CYP2C19 inhib: 1.2; Mac1 fbg enh: 5.2; CYP2C9 inhib: 7.7; CYP2C19 act: 1

How did COc1cc(OC)cc(C(=O)NCC(=O)OCC(=O)c2ccc3c(c2)-c2ccccc2C3)c1 do in these assays?
Mac1 fbg inh: -4.7; Mac1 fbg enh: 64.5

How did CCOC(=O)c1[nH]c2ccc(OC)cc2c1NC(=O)CN1CCSCC1 do in these assays?
Mac1 fbg inh: -3.6; CYP2C9 act: 0.4; CYP2C19 inhib: 76.4*; Mac1 fbg enh: -1.6; CYP2C9 inhib: 59.0*; CYP2C19 act: 0.2

How did O=C1COc2ccc(C(=O)NCc3ccco3)cc2N1 do in these assays?
Mac1 fbg inh: 3.2; CYP2C9 act: 1.2; CYP2C19 inhib: -5.8; Mac1 fbg enh: 1.5; CYP2C9 inhib: -15.4; CYP2C19 act: 1.1

What do the screens show for `S=c1nn[nH]n1C12CC3CC(CC(C3)C1)C2`?
Mac1 fbg inh: -14.6; CYP2C9 act: 0.9; CYP2C19 inhib: -21.1; Mac1 fbg enh: -1.6; CYP2C9 inhib: 8.3; CYP2C19 act: 1.2

What do the screens show for `CC(=O)c1ccc(NC(=O)CSc2nnc(NC(=O)CN3CCOCC3)s2)cc1`?
Mac1 fbg inh: -17.4; CYP2C9 act: 0.3; CYP2C19 inhib: 5.7; Mac1 fbg enh: 3.2; CYP2C9 inhib: 66.8*; CYP2C19 act: 0.9

How did COCCCNc1cc(C)nc2ccccc12 do in these assays?
CYP2C9 act: 0.9; CYP2C19 inhib: 1.6; CYP2C9 inhib: 5.3; CYP2C19 act: 1

What do the screens show for `CCN1C(=O)C(CC(=O)N2CCN(C(c3ccccc3)c3ccccc3)CC2)N(CC)C1=O` (centres undefined)?
Mac1 fbg inh: -14.9; CYP2C9 act: 0.9; CYP2C19 inhib: 10.0; Mac1 fbg enh: -3.3; CYP2C9 inhib: 5.5; CYP2C19 act: 0.9

What do the screens show for `Nc1c(-c2ccccc2Cl)cnn1-c1cccc([N+](=O)[O-])c1`?
CYP2C9 act: 1.6; CYP2C19 inhib: 17.6; CYP2C9 inhib: -55.4; CYP2C19 act: 0.8
